# Results: PubChem BioAssay AID1851 (National Center for Advancing Translational Sciences (NCATS), 2009)
# Several values for one entry are separate records, joined by “and”; a condition that tells them apart may be missing. Identical values can stand only once. The campaign covered roughly 16,000 compounds. About 5,700 (36%) were called active. Another 24% or so got no clear call; they are omitted. Some of the results follow. Values without a mark were called inactive. Calls follow the shape of the dose curve; as a rule, active = well fitted curve in the direction sought with a large enough effect; inconclusive = small, poorly fitted or top-dose-only effect, or effect the other way; inactive = no such curve, though single readings can be large or run the other way.
# Molecular target: Cytochrome P450 1A2 (Homo sapiens) (UniProt P05177)
# Assay: Cytochrome panel assay with activity outcomes
# Details: recombinant CYP, pro-luciferin dealkylation, luminescence, p450-cyp1a2; series mostly up to 57.1 µM; activity, negative = inhibition: at the top concentration
# % is scaled to controls: 0 for no effect and ±100 for the full control effect.
# Chain of Cytochrome P450 1A2 (Homo sapiens) (P05177 whole entry, looked up): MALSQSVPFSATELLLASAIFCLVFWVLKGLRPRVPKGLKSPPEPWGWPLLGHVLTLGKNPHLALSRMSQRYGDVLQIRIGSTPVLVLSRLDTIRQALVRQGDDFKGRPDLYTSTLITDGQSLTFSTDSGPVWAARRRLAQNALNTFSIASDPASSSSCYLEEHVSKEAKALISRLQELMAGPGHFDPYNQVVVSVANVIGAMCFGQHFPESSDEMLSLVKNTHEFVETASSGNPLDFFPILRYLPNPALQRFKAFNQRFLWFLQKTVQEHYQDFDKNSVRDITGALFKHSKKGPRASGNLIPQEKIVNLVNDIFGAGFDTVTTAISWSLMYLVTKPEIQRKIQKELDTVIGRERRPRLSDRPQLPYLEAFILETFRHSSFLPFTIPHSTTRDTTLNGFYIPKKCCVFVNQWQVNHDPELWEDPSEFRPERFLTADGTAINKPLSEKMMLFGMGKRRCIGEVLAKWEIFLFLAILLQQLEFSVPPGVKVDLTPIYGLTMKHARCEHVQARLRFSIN
SMILES,"activity, negative = inhibition",AC50
O=C(c1ccccc1)c1c[nH]c(C(=O)NCc2cccnc2)c1,,3.55 µM (active)
N[C@@H](CSCc1ccc(I)cc1)C(=O)O,-12% [at 2.29 µM],
O=C(CCc1ccc(O)cc1)c1c(O)cc(O)cc1O,,6.31 µM (active)
CCSc1ccc2c(c1)N(CCCN1CCN(C)CC1)c1ccccc1S2,,0.316 µM (active)
CCCn1nc(Oc2nc(NCC)nc(NC(C)C)n2)ccc1=O,-6.37%,
CCOCCCN1C(=O)CN(C2CCCCCC2)C(=O)C1c1ccc(OC)cc1 (stereo unspecified),-10.7%,
CCn1c(C)c(/C=N/Nc2nc3ccccc3s2)c2ccccc21,,2.51 µM (active)
CCc1ccc(N(C(=O)c2csnn2)C(C(=O)NC(C)(C)C)c2ccncc2)cc1 (stereo unspecified),,22.4 µM (active)
N#CC(C#N)=CNCCN1CCN(C=C(C#N)C#N)CC1,-15.4% [at 2.29 µM],
CCOC(=O)c1cnc2cc(-c3ccc(C(C)(C)C)cc3)nn2c1N,-13.4%,
CC(NC(=O)CSc1nc(=O)cc(N)n1CCc1ccccc1)c1ccccc1 (stereo unspecified),-15%,
COCC(=O)N1CCC2(CC1)CCN(C(c1ccccc1)c1ccccc1)CC2,5.84%,
Cc1cc(O)c(C(C)C)cc1N=Cc1ccccc1O,,1.58 µM (active)
CN(C)Cc1ccccc1-c1nccc(Nc2ccc(F)cc2)n1,,3.16 µM (active)
CCOC(=O)N1CCC(NC(=O)CCC(=O)N2CC(C)Oc3ccc(C)cc32)CC1 (stereo unspecified),-20.3%,
Cc1ccc(C)c(NC(=O)Cn2c([N+](=O)[O-])cnc2C)c1,-3.91%,
CC(=O)NC1=NN(c2ccccc2)C(=O)C1,-12.4%,
C/C(=C\c1ccc(Cl)cc1)C(C)(C)C(=O)O,-17.1% [at 11.4 µM],
O=C(Nc1cccc(F)c1)N1CC[C@@]2(CCCN(C(=O)c3cnccn3)C2)C1,-11.2%,
CC(=O)OCc1nc2ccccc2s1,,2.82 µM (active)
NCCCCCCNS(=O)(=O)c1cccc2c(Cl)cccc12,,7.94 µM (active)
O=S(=O)(O)[C@@H](CO)c1ccccc1 (tested in a mixture with another compound),-1.9% [at 2.29 µM],
CCOC(=O)c1c(C)n(C)c2ccc(OC)c(NC(=O)CN3CCCCC3)c12,,15.8 µM (active)
O=C(O)c1ccc(SSc2ccc(C(=O)O)cn2)nc1,,3.16 µM (active)

SMILES,"activity, negative = inhibition",AC50
COc1ccc(CNc2ccnc(-c3ccc4c(c3)OCO4)n2)c(OC)c1,,1.26 µM (active)
Cc1c(N2CCCC2)cc2c(c1NC(=O)c1ccccc1Cl)C(C)(C)CC2(C)C,-13.1% [at 2.29 µM],
CC(C)=CCC/C(C)=C/CC/C(C)=C/CSc1ccccc1C(=O)O,,12.6 µM (active)
COc1ccc(C(=O)N2CCC3(CCCN(Cc4ccccc4OC)C3)CC2)cc1,-16.7%,
CCCn1nc2cc(C(=O)NCCCCc3ccccc3)ccc2c1OCC,-8.93%,
C/C(CCC(=O)OC[C@@H]1O[C@H](C#Cc2ccccc2)C=C[C@@H]1Oc1ccc(C)cc1)=N/O[C@@H](C)c1cn([C@H](CO)Cc2ccccc2)nn1,-3.36% [at 11.4 µM] and -0.528% [at 11.4 µM],
CCCn1nc2cc(C(=O)NCc3ccc4c(c3)OCO4)ccc2c1OCC,-29.7%,
Cc1cccc(OC(=O)CN2C(=O)C3C4CCC(C4)C3C2=O)c1C (stereo unspecified),,12.6 µM (active)
O=C(c1ccco1)N1CCC2(CCCN(Cc3ccccc3)C2)CC1,-4.78%,
O=c1c(-c2cccs2)nc2cnc(Oc3cccc(Cl)c3)nc2n1C[C@H]1CCCO1,,3.16 µM (active)
CCN1C(=O)c2cccc3c(NC(=O)c4cccc(N5C(=O)CCC5=O)c4)ccc1c23,-15.9%,
Cc1cc2cccc(C)c2nc1SCC(=O)N(C)c1nc(-c2ccccc2)cs1,-13.1%,
CC(C)NC(=O)N1CC[C@@]2(CCCN(C(=O)c3cccn3C)C2)C1,1.6%,
COC(=O)/C=C\CCc1coc(/C=C\CNC(=O)OC)n1,2.69% [at 11.4 µM],
O=C(Cc1ccccc1)Nc1nc2ccc(Cl)cc2c2nc(-c3ccco3)nn12,,0.2 µM (active)
O=c1c(-c2ccccc2)nc2cnc(Oc3cccc(Cl)c3)nc2n1C1CC1,,1.58 µM (active)
CCOc1ccc(NC2=NCC(=O)N2Cc2cccs2)cc1,,22.4 µM (active)
CC(=O)N1CCC[C@@]2(CCN(c3ccccc3)C2)C1,5.33%,
NC(=NCc1ccc(Cl)c(Cl)c1)NC(=O)c1nc(Cl)c(N)nc1N,,10 µM (active)
COc1cc(C2C(C#N)=C(N)N(Nc3ccccc3)C3=C2C(=O)CC(C)(C)C3)ccc1OCc1ccccc1 (stereo unspecified),-22.4%,
O=[n+]1c2c(n([O-])c3cc(F)c(F)cc31)CCCC2,,14.1 µM (active)
Cc1ccc(S(=O)(=O)Oc2ccc(C3C4=C(CCCC4=O)OC4=C3C(=O)CCC4)cc2)cc1,-2.04%,
Cc1cc(NC(=O)c2cccc(F)c2)no1,,17.8 µM (active)
COc1ccc(CCNC(=O)CCN2C(=O)COc3ccc(C)cc32)cc1OC,-32.9%,

SMILES,"activity, negative = inhibition",AC50
N#C/C(=N\O)c1nc(-c2ccccc2)cs1,,6.31 µM (active)
O=C(CN1C(=O)C2C3C=CC(C3)C2C1=O)Nc1ccc(C(=O)O)cc1 (stereo unspecified),-3.43%,
c1ccc2sc(NC3=NCN(C4CCCCCC4)CN3)nc2c1,-20.1%,
Cc1cc(C)n(-c2cc(N3CCN(S(=O)(=O)c4ccc(C)c(C)c4)CC3)ccc2[N+](=O)[O-])n1,5.25%,
O=S(=O)(Nc1cccnc1Cl)c1ccc2c(c1)OCCO2,1.38%,
O=C(Nc1ccc(OC(=O)c2cccnc2)cc1)c1cccnc1,-22.8%,
CC(=O)Nc1cccc(N2C(=O)CCC2=O)c1,1.31%,
O=C1C(Cc2ccccc2)C(c2ccccc2)N1c1ccccc1 (stereo unspecified),,5.01 µM (active)
COCCNc1ccnc(-c2ccccc2C)n1,,12.6 µM (active)
CCOc1ccc(C(=O)Cc2cc(OC)c(OC)cc2[N+](=O)[O-])cc1,-12.4%,
Cc1ccc2nc(NC(=O)COC(=O)CSc3nc(C)cc(C)n3)sc2c1,,0.891 µM (active)
CCCCNc1cc(=O)oc2ccccc12,,0.708 µM (active)
CC(C)CN(CC(C)C)S(=O)(=O)N1CCC(C(=O)NCc2ccc(F)cc2)CC1,-7.94%,
COc1ccc(-n2c(-c3cnccn3)n[nH]c2=S)cc1,1.32%,
Cn1cnc([N+](=O)[O-])c1[Se]c1nc(N)nc2c1ncn2[C@@H]1O[C@@H](CO)[C@H](O)[C@@H]1O,-12.8% [at 2.29 µM],
O=C1C2CCCN2C(c2ccc(F)cc2)N1c1nccs1 (stereo unspecified),,3.16 µM (active)
Clc1ccc(-c2nc3ncccn3c2Nc2ccc3c(c2)OCCO3)cc1,,6.31 µM (active)
COc1ccc(NC(=O)N(C2CCCCC2)C(C)c2cccnc2)c(OC)c1 (stereo unspecified),,14.1 µM (active)
Nc1ccc(N(c2ccccc2)c2ccc(N)cc2)cc1,,17.8 µM (active)
C#CCN(C)CCCOc1ccc(Cl)cc1Cl,,631 nM (active) and 158 nM (active)
O=C(O)CSSCC(=O)O,-2.44% [at 11.4 µM],
CCCCC[C@H](CC(=O)NO)C(=O)N[C@@H](C(=O)N1CCC[C@H]1CO)C(C)C,-5.78%,
CCn1nnnc1SCC(=O)NC1CCCC1,-18%,
COc1ccc(C(=O)NCc2cn3ccccc3n2)cc1,,10 µM (active)

SMILES,"activity, negative = inhibition",AC50
CSc1nc(-c2ccc(C)cc2)nc(C(Cl)Cl)n1,,1.41 µM (active)
Cc1ccc(S(=O)(=O)/C(C#N)=C/c2c(N3CC(C)OC(C)C3)nc3ccccn3c2=O)cc1 (stereo unspecified),-4.89%,
COc1ccc(-n2c(=O)c(CCc3ccccc3)nc3cnc(N4CCN(C)CC4)nc32)cc1,-18.1%,
Cn1nc(-c2ccccc2)c(C(=O)Nc2ccc(Cl)cc2)c1Cl,,1.26 µM (active)
C=CCSc1nc(C)cc(/C=C\c2ccccc2)c1C#N,,2.51 µM (active)
O=c1cnc2cnc(Oc3cccc(Cl)c3)nc2n1C[C@H]1CCCO1,,5.01 µM (active)
COc1ccc(CN2C(=O)c3ccccc3C(/C=N\OCc3ccc(F)cc3)C2=O)cc1 (stereo unspecified),,12.6 µM (active)
COc1ccc(CN[C@H](C)C(=O)O)cc1,-2.04% [at 11.4 µM],
CCOc1ccc(/C(O)=C2/C(=O)C(=O)N(CCOCCO)C2c2cccnc2)cc1 (stereo unspecified),-14.1%,
Nc1nc(Cl)cc(NCCO)n1,-22.6% [at 11.4 µM],
OC(COCC1COc2ccccc2O1)CN1CCc2ccccc2C1 (stereo unspecified),,5.01 µM (active)
c1cnc(N2CCN(Cc3ccc4c(c3)OCO4)CC2)nc1,,6.31 µM (active) and 3.16 µM (active) and 2 µM (active)
COc1cccc(C2NC(c3cccc(OC)c3O)C(C)C(=O)C2C)c1O (stereo unspecified),-27.3%,
COc1ccc(C(=O)n2c(SC)nc3cc4c(cc32)OCCO4)cc1,,3.16 µM (active)
Clc1ccc(C(c2nnnn2C2CCCC2)N2CCN(Cc3ccncc3)CC2)cc1 (stereo unspecified),,10 µM (active)
COc1ccc2cc3cc(C(=O)NCc4ccc5c(c4)OCO5)oc3nc2c1,,0.316 µM (active)
ClC(Cl)(Cl)C(N1CCN(c2ccccc2)CC1)N1CCN(c2ccccc2)CC1,-14.9% [at 2.29 µM],
Cc1cccc2cc(=O)[nH]c(C)c12,,14.1 µM (active)
CC(=O)N1N=C(c2cccc([N+](=O)[O-])c2)OC1c1ccc(Cl)cc1Cl (stereo unspecified),,2.51 µM (active)
O=C(NC(=S)Nc1cccc(Cl)c1N1CCCCC1)c1cccs1,,10 µM (active)
CN1CCc2c(sc3c2c(=O)n(-c2ccccc2)c2nncn32)C1,-17.6%,
Cc1noc(C)c1-c1nc(Nc2ccncc2)c2ccccc2n1,,0.1 µM (active)
N#CCCn1c(=O)c(CCc2ccccc2)nc2cnc(Nc3ccccc3)nc21,-7.24%,
CCOc1ccc(CC(=O)Nc2sc(Cc3ccccc3)c(C)c2C(N)=O)cc1OCC,-26.8%,
